Experimental data as given in PubChem BioAssay AID492956 (The Scripps Research Institute Molecular Screening Center, 2010).
Out of some 340,000 compounds screened, about 3,300 (0.97%) were called active. The entries come from a sample that favours actives as a whole. A number with no mark means an inactive call.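 Rule for the calls: active = inhibition above the mean over all tested compounds plus 3 SD (cut at about 30% in these data); inactive = the rest.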

These molecules were tested against Platelet-activating factor acetylhydrolase 2, cytoplasmic (Homo sapiens) (UniProt Q99487) (assay: PAFAH2 enzyme inhibitors, primary screen, biochemical, fluorescence polarization, human (AID 492956;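 note: inhibitors block probe labeling of enzyme so polarization drops; 0% = enzyme with DMSO and 100% = wells lacking PAFAH2 protein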)). Conditions: recombinant PAFAH2, FP-rhodamine activity probe, at 3.39 µM, hits give high values.
Work on CC(=O)c1nn(-c2ccc(C)cc2)cc1C(=O)c1cccc(Br)c1 yielded an inhibition of 1.51%. Work on COc1ccc(Nc2nc(N)nc(CSC(=S)N3CCC(C)CC3)n2)cc1 yielded an inhibition of 5.5%. Work on CC(=O)Nc1ccc(SC[C@H](Cc2ccccc2)N2CC[C@@H](C)CCC2=O)cc1 yielded an inhibition of 1.61%. CSc1ccc(S(=O)(=O)N2CCC(C(=O)NCc3ccncc3)CC2)cc1 was tested, and the inhibition was 0.67%. CC(=O)Oc1ccc2c(=O)oc(-c3ccc([N+](=O)[O-])cc3)nc2c1 showed an inhibition of 29.4%. For CC(C)CN(C(=O)CSc1ncnc2sccc12)C1CCS(=O)(=O)C1 (stereo not given), the inhibition was -0.68%. COc1ccc(C(=O)OCC(=O)Nc2ccc3[nH]c(=O)[nH]c3c2)c(OC)c1OC showed an inhibition of 2.25%. COc1ccc([N+](=O)[O-])cc1NC(=O)COC(=O)/C=C/c1ccco1 gave an inhibition of 14.1%. For Cc1cc(C(=O)N2CCN(c3ccccn3)CC2)c(C)o1, the inhibition was -1.14%. Work on CC1CCc2c(sc3c2C2=NS(=O)(=O)CCN2C=N3)C1 (stereo not given) yielded an inhibition of 0.66%. COc1ccccc1N1CC(O)=C(c2nc3ccccc3s2)C1=N was tested, and the inhibition was 33.6% (active). For CC(C)COC(=O)n1c(=O)oc2ccc(S(=O)(=O)N3CCCCC3)cc21, the inhibition was 67.9% (active). CC1=C(C(=O)Nc2ccc(Cl)cc2)C(c2ccco2)NC(=O)N1 (stereo not given) showed an inhibition of 0.63%. For COc1ccc(NC(=O)COC(=O)c2ccc(NS(=O)(=O)/C=C/c3ccccc3)cc2)cc1, the inhibition was 75.8% (active). Molecule Cc1c(Cl)cnc(NC(=O)COC(=O)c2ccc(S(=O)(=O)NCc3ccco3)cc2)c1Cl has an inhibition of 22.8%. COc1ccc(NC(=O)c2cccc(Cl)c2)c[n+]1[O-] showed an inhibition of -0.76%. For COc1cccc(/C=N/Nc2ccc(S(=O)(=O)Nc3ccccc3C(=O)O)cc2[N+](=O)[O-])c1O, the inhibition was 27.3%. With CC(=O)Nc1ccc(C(=O)OCC(=O)Nc2ccc([N+](=O)[O-])cc2C(F)(F)F)cc1 the inhibition was 40.5% (active). O=C(OCC(=O)c1cccs1)C1=COCCO1 showed an inhibition of 17.6%. Work on CN=C(Nc1cccc(S(=O)(=O)N2CCOCC2)c1)c1ccccc1 yielded an inhibition of 0.65%. COc1ccccc1NC(=O)N(O)C1(C#N)CCCCC1 gave an inhibition of 17.2%. Work on CC(Nc1ccc([N+](=O)[O-])cc1[N+](=O)[O-])c1ccccc1 (stereo not given) yielded an inhibition of 4.73%. In the case of COc1ccc(C(=O)O/N=C(\N)Cc2ccc(Cl)cc2Cl)cc1OC, the inhibition is reported as 85.3% (active). With O=C(COC(=O)CCc1ccc(S(=O)(=O)N2CCOCC2)cc1)Nc1cccc(Cl)c1 the inhibition was 0.83%. In the case of Cn1cccc1C(=O)OCC(=O)c1ccc(Br)s1, the inhibition is reported as 40.2% (active). CCc1cccc(C)c1NC(=O)COC(=O)CC1CCCC1 was tested, and the inhibition was 68.3% (active). With CCC(C)(C)c1ccc(Oc2ccc(NC(=O)COC(=O)C3=COCCO3)cc2)cc1 the inhibition was 55.4% (active). Cn1c(Cn2nnc3ccccc32)nnc1SCC(=O)c1ccccc1F showed an inhibition of -0.21%. For COCCNC(=O)CN1C(=O)CSc2ncccc21, the inhibition was 3.18%. Work on O=C(COC(=O)c1cc[n+]([O-])cc1)Nc1ccc(Cl)c(C(F)(F)F)c1 yielded an inhibition of -4.1%. Molecule COc1cc(NC(=O)COC(=O)c2cc(S(=O)(=O)N3CCOCC3)ccc2F)cc(OC)c1 has an inhibition of -0.21%. In the case of CCOc1cccc(/C=N/N2C(=O)CSC2=S)c1O, the inhibition is reported as 21.4%. With Cc1ccc(S(=O)(=O)N(Cc2cc3ccccc3[nH]c2=O)CC2CCCO2)cc1 (stereo not given) the inhibition was 4.81%. O=C(COC(=O)c1cccc(Cl)c1)NC1CCCCCCC1 was tested, and the inhibition was 82.5% (active). With COc1ccc(NS(=O)(=O)c2ccc(O)c(C(=O)OCC(=O)NC3CCCCC3)c2)cc1 the inhibition was 41% (active). For Cc1ccc(NC(=S)Nc2ncccc2C)c(C)c1, the inhibition was -4.32%. Molecule COc1ccc(CCNC(=O)COC(=O)C2CCCCC2)cc1 has an inhibition of 7.99%. For COc1ccc(/C=C/C(=O)OCC(=O)NC2CCCCCC2)cc1OC, the inhibition was 87.4% (active). NC(=O)C1CCN(C(=O)c2ccc3c(=O)n(Cc4cccc(Br)c4)c(=S)[nH]c3c2)CC1 showed an inhibition of 1.48%. In the case of COc1cccc(N(C(=O)c2snc(C(N)=O)c2N)C(C(=O)NCC2CCCO2)c2c[nH]c3ccccc23)c1 (stereo not given), the inhibition is reported as -0.32%. Cc1ccc(S(=O)(=O)N2CCN(CC(=O)N/N=C/c3cc([N+](=O)[O-])ccc3Cl)CC2)cc1 showed an inhibition of -3.59%. Work on Cc1cc(=O)oc2c(C)c(OCC(=O)NCCN3CCOCC3)ccc12 yielded an inhibition of -1.89%. In the case of O=C(COc1ccc(S(=O)(=O)N2CCCCC2)cc1)NCc1ccccn1, the inhibition is reported as 9.09%. With COc1cc(OC)c2c(-c3cccc(-c4cccc(N)c4)c3)cc(=O)oc2c1 the inhibition was 4.97%. Work on CCCCCN1CC(O)=C(c2nc(-c3ccc(Cl)cc3)cs2)C1=N yielded an inhibition of -0.6%. With COC(=O)c1sc(-c2ccc(C(C)(C)C)cc2)cc1NC(=O)/C=C/C(=O)O the inhibition was -3.2%. With O=S1(=O)C=C(SCCN2CCCC2)c2ccccc21 the inhibition was 6.55%. With COc1ccc(C(=O)OCC(=O)c2ccc(Cl)s2)c(OC)c1OC the inhibition was 65.5% (active). In the case of Nc1ccc2nc3c(=O)[nH]c(=S)[nH]c3nc2c1, the inhibition is reported as 58.3% (active). In the case of C=CCOc1ccc(/C=C/C(=O)OCC(=O)NCC2CCCO2)cc1 (stereo not given), the inhibition is reported as 29.2%. CCOC(=O)C1CCCN(C(=O)c2ccc(C)c(S(=O)(=O)N3CCCCC3)c2)C1 (stereo not given) showed an inhibition of 3.86%. O=C(Nc1ccc(-c2cscn2)cc1)C1CCCN(Cc2ccc(CO)o2)C1 (stereo not given) showed an inhibition of -10.4%. Molecule O=C(COC(=O)Cc1ccc([N+](=O)[O-])cc1)NC1CCCCCC1 has an inhibition of 2.56%. CCC(C)C(NC(=O)C1CCC(=O)N1C(=O)OCc1ccccc1)C(=O)NC(C(=O)N1CCCC1C(N)=O)C(C)CC (stereo not given) was tested, and the inhibition was 45% (active). Work on CC(C)Cc1nnc(NC(=O)CCC(=O)Nc2ccc3cn[nH]c3c2)s1 yielded an inhibition of 1.65%. In the case of CCOC(=O)C(=CNNc1ccsc1C(=O)OC)C(=O)OCC, the inhibition is reported as -1.37%. For Cc1ccc2c(c1)C1CN(C)CCC1N2S(=O)(=O)c1cccc(F)c1 (stereo not given), the inhibition was 4.06%. Molecule CC(NC(=O)COC(=O)c1cc(=O)[nH]c2ccccc12)c1ccccc1 (stereo not given) has an inhibition of 1.93%. With CCOC(=O)c1cccc(NC(=O)CCn2nnc3ccccc32)c1 the inhibition was -12.2%. COc1ccc(/C=N/N(C)C2=NS(=O)(=O)c3ccccc32)cc1OC was tested, and the inhibition was 31.8% (active). CCOc1ccc2c(c1)cc(CN(C(=O)CC)C1CCCCC1)c1nnnn12 showed an inhibition of 9.13%. For COc1ccc(NS(=O)(=O)c2cc(NC(=O)C3CCCCC3)ccc2N2CCOCC2)cc1, the inhibition was 0.82%. In the case of CCOC(=O)C1=C(c2ccccc2)O/C(=C(/C(=O)OC)C(F)(F)F)S1, the inhibition is reported as 1.19%. CS(=O)(=O)c1ccc(C(=O)OCC(=O)NNC(=O)COc2ccc(Cl)cc2)cc1 showed an inhibition of 1.43%. Molecule O=C(C[C@@H]1C/C=C\CCC(=O)OC[C@@H]2CCCN2C1=O)NCCO has an inhibition of 15.7%. Work on CCC1(C)N(O)C(C)(C)C(c2ccc(OC)cc2)=[N+]1[O-] (stereo not given) yielded an inhibition of 2.06%. For C=CCOc1ccc(/C=C/C(=O)OCC(=O)NC(C)c2ccc(F)cc2)cc1 (stereo not given), the inhibition was 33.1% (active). COc1cccc(NC(=O)COc2cc(C)cc3oc(=O)cc(C)c23)c1 showed an inhibition of -3.3%. Cc1ccc(F)cc1S(=O)(=O)Nc1cccc(C(=O)N2CCCC(C(N)=O)C2)c1 (stereo not given) was tested, and the inhibition was 45.3% (active). Molecule CCOC(=O)C1CCN(c2c(Nc3cc(C)cc(C)c3)c(=O)c2=O)CC1 has an inhibition of 7.85%. With COc1ccc(S(=O)(=O)N2CCC(C(=O)N3CCCC3)CC2)cc1C the inhibition was -0.54%. Work on Cc1c(Br)cc(C(=O)N2CCCCCC2)c(C)c1C yielded an inhibition of 1.14%. CCOC(=O)C1C(=O)OC2(CCCC2)C1C(=O)OCC (stereo not given) was tested, and the inhibition was -3.56%. CCC(=O)Nc1ccc(C(=O)NNC(=O)c2ccc(Cl)cc2)cc1 gave an inhibition of -2.08%. In the case of CN(C)S(=O)(=O)c1cccc(NC(=O)COC(=O)/C=C/c2cccs2)c1, the inhibition is reported as 72.2% (active). With CCCc1cc(=O)n2[nH]c(SCc3ccccc3)nc2n1 the inhibition was 58.2% (active). Work on CC(=O)Nc1ccc(S(=O)(=O)NC(C)C(=O)OCC(=O)NC2CCCC2)cc1 (stereo not given) yielded an inhibition of -5.65%. In the case of Cc1nnc(NC(=O)CSc2nccn2-c2cccc(C)c2C)s1, the inhibition is reported as 6.92%. Molecule O=C1N(c2ccccc2)C(=Nc2ccccc2)SC12CC2 has an inhibition of -1.71%. Molecule CCOc1ccc(/C=C/C(=O)N(CC)CC(=O)NCc2cccs2)cc1OC has an inhibition of 5.35%. For O=C(NNc1nc(N2CCCC2)nc(N2CCCC2)n1)c1ccccc1, the inhibition was 8.18%. Molecule COc1ccc(Cc2nc3ccc(C(=O)N4CCC(N(C)C)C4)cc3o2)cc1 (stereo not given) has an inhibition of 1.02%. CCO/C=C1\C(=O)N(c2ccc(OCC)cc2)C(=O)c2ccccc21 gave an inhibition of 5.93%. For Cc1cc(C)c2nc(NC(=O)C3CCCO3)sc2c1 (stereo not given), the inhibition was -3.31%. With O=C(COC(=O)/C=C/c1ccc(S(=O)(=O)N2CCCCCC2)cc1)NCc1ccccc1Cl the inhibition was 33.9% (active). For CC(=O)Oc1ccc(-c2nc3c(C)cccc3c(=O)o2)cc1, the inhibition was 40.7% (active). For Cc1ccc(NC(=O)Cc2nc(COC(=O)C(C)NS(=O)(=O)c3ccc(C)cc3)cs2)cc1 (stereo not given), the inhibition was 67.5% (active). Work on COC(CCN(C)C)(c1ccccc1)c1ccccc1 yielded an inhibition of 3.5%. COc1ccc(C(C[N+](=O)[O-])n2nc(C)cc2C)cc1 (stereo not given) gave an inhibition of 1.81%. With O=C(COC(=O)c1ccco1)Nc1ccc(Cl)cn1 the inhibition was 45.5% (active). Cc1ccc(NC(=O)COC(=O)CNC(=O)c2ccc(Cl)cc2Cl)cc1S(=O)(=O)N1CCOCC1 gave an inhibition of -3.69%. For COc1cccc(NC(=O)COC(=O)CCOc2ccccc2OC)c1, the inhibition was 3.71%. Molecule Cc1cc(=O)oc2c3c(cc(OCC(=O)NCCC(=O)N[C@@H](C)C(=O)O)c12)OC(C)(C)CC3 has an inhibition of 6.3%. COc1ccc(F)cc1C(=O)COC(=O)c1n[nH]c(=O)c2ccccc12 was tested, and the inhibition was 0.13%. In the case of COc1ccc(C(=O)COC(=O)c2nn(C)c(=O)c3ccccc23)c(OC)c1, the inhibition is reported as 1.19%.
